Compound activity from PubChem BioAssay.
Only some compounds are listed: those with a hit (about 19% of all), similar ones and a draw of the others.
TDP1 cell CPT: DT40-hTDP1 cell growth loss with CPT. chicken DT40 Tdp1-/-;hTDP1 cells + 20 nM CPT, ATP luminescence, 48 h. Potency, µM (top dose mostly 46.2 µM), for inactives: top-dose activity change, negative = growth inhibition, hits mostly inhibitors. 420,000 compounds, 12% hits; also: nearly all actives have a fitted effect of over 55% in size
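Cell growth measured by CellTiter-Glo luminescence after a minimum 48 h, 37 C compound exposure with 20 nM CPT in Tdp1-knockout DT40 cells stably expressing hTDP1, seeded 400/well; qHTS titration format.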
Gal4-VP16 FLuc: inhibits Gal4-VP16 luciferase reporter, ROR gamma counter-screen. Potency, µM (doses to about 53.6 µM), for inactives: at the highest dose activity, negative = inhibition, actives largely listed as inhibitors. 310,000 compounds, 3.5% hits. Drosophila S2 Gal4-VP16 UAS-luciferase, luminescence, 20 h;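 also: Gal4-VP16 expression switched on by copper sulfate through the metallothionein promoter; nearly all actives have a fitted effect of over 50% in size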
DT40 TDP1 no CPT: qHTS for Inhibitors of human tyrosyl-DNA phosphodiesterase 1 (TDP1): qHTS in cells in absence of CPT; AID 686978, 2013; DT40 Tdp1-/- hTDP1 cells, no CPT, ATP luminescence, 48 h; Potency, µM (highest dose often 46.2 µM), for inactives: at the highest dose activity change, negative = growth inhibition, hits mostly inhibitors; 420,000 compounds, 15% hits; also: nearly all actives have a fitted effect of over 55% in size
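DT40 Tdp1-/-;hTDP1 cells, no CPT (DMSO vehicle only), 400 cells/well; compounds pin-transferred; ≥48 hr, 37 °C; CellTiter-Glo 30 min RT dark, luminescence read.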
RORg inh: inhibitors of mouse ROR gamma transcriptional activity; Potency, µM (titrated, usually from 53.6 µM), inactives show at the top dose activity change, negative = inhibition, usual class: inhibitors; AID 2551; Drosophila S2 Gal4-RORgamma UAS-luciferase reporter, 20 h; 310,000 compounds, 5.4% hits; P51450; also: nearly all actives have a fitted effect of over 60% in size
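Luciferase reporter read in Schneider cells carrying Gal4-RORγ (mouse) and UAS-Photinus luciferase; cells given compound 1 h before 700 uM copper sulfate induction, then incubated 20 h at ambient temperature.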
TDP1 block: inhibitors of human tyrosyl-DNA phosphodiesterase TDP1; 350,000 compounds, 0.28% hits; Q9NUW8; Potency, µM (series often up to 130 µM), inactives show at the top dose activity change, negative = inhibition, usual class: inhibitors; recombinant TDP1, AlphaScreen DNA substrate cleavage; also: nearly all actives have a fitted effect of over 40% in size
Target sequence (Q9NUW8 whole entry, looked up): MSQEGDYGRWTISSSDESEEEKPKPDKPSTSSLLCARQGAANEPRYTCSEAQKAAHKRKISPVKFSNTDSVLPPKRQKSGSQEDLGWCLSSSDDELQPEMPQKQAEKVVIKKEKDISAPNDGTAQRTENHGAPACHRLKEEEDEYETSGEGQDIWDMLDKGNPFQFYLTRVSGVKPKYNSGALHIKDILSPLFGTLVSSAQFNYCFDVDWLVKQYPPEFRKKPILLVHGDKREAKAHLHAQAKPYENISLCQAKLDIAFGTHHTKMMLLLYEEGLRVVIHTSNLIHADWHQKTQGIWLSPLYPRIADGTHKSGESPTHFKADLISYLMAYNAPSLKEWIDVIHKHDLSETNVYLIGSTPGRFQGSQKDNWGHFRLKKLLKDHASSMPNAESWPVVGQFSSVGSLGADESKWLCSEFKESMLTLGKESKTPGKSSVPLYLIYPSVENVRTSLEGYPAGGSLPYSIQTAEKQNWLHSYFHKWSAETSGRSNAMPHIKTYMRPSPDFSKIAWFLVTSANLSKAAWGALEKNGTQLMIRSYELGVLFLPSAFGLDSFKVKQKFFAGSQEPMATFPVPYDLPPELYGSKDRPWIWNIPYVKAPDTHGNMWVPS
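Tdp1 1 nM final; 15 min RT w/ cpd; substrate 15 nM, 5 min; beads 10 ug/ml, 10 min; AlphaScreen read. Neg ctrl: no enzyme.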
* marks the source's active call; other numbers are inactive results; [ ] = another dose, or the depositor's remark. Calls follow the shape of the dose curve; as a rule, active = well fitted curve in the direction sought with a large enough effect; inconclusive = small, poorly fitted or top-dose-only effect, or another doubt; inactive = no such curve, though single readings can be large; an effect the other way counts as inactive or inconclusive. % is scaled to controls: 0 for no effect and ±100 for the full control effect; potency is read from the fitted curve at half-maximal effect.

For CCCNC1=C(C)C(=O)CC1 the results were TDP1 cell CPT -2%, Gal4-VP16 FLuc 2%, DT40 TDP1 no CPT 2%, RORg inh -11% and TDP1 block 0%.
For CCN=C1Sc2nc3ccc(OCC)cc3cc2CN1CCOC the results were TDP1 cell CPT inconclusive, Gal4-VP16 FLuc inconclusive, DT40 TDP1 no CPT inconclusive, RORg inh inconclusive and TDP1 block -3%.
Screening COc1cc(NC(=O)Nc2cccc(-c3noc(C)n3)c2)cc(OC)c1OC returned TDP1 cell CPT inconclusive, DT40 TDP1 no CPT 23µM* and TDP1 block 7%.
Screening Cc1cc(OCC(=O)N(C)C2CCCCC2)ccc1Cl returned TDP1 cell CPT -1%, Gal4-VP16 FLuc -22%, DT40 TDP1 no CPT -21%, RORg inh inconclusive and TDP1 block 2%.
Screening Cc1ccccc1CNC(=O)C1CCC(=O)N(C2CCCCCC2)C1 (stereo not given) returned TDP1 cell CPT -3%, Gal4-VP16 FLuc -5%, DT40 TDP1 no CPT inconclusive, RORg inh 37% and TDP1 block 1%.
`Nc1cnn(Cc2ccc(F)cc2)c1` gave TDP1 cell CPT 8%, Gal4-VP16 FLuc 2%, DT40 TDP1 no CPT 14%, RORg inh 2% and TDP1 block 1%.
For CCCCc1nc2ccccc2c(N)c1CCC (tested in a mixture with another compound) the results were TDP1 cell CPT inconclusive, Gal4-VP16 FLuc -28%, DT40 TDP1 no CPT 18µM*, RORg inh -11% and TDP1 block -3%.
For CCC(C)NCCOCCOc1ccc(C)cc1Br (stereo not given) the results were TDP1 cell CPT -25%, Gal4-VP16 FLuc -1%, DT40 TDP1 no CPT inconclusive, RORg inh -10% and TDP1 block -10%.
`COCCNC(=S)NNc1ccccc1[N+](=O)[O-]` gave TDP1 cell CPT 2%, Gal4-VP16 FLuc 11µM*, DT40 TDP1 no CPT 4%, RORg inh inconclusive and TDP1 block 6%.
For CC(C)(O)C(=O)NN(Cc1ccccc1)c1ccccc1 the results were TDP1 cell CPT -6%, Gal4-VP16 FLuc -5%, DT40 TDP1 no CPT 4%, RORg inh -12% and TDP1 block 1%.
COc1ccc(C(c2c(C)n(C)n(-c3ccccc3)c2=O)c2c(C)n(C)n(-c3ccccc3)c2=O)cc1 was read as TDP1 cell CPT -17%, Gal4-VP16 FLuc -5%, DT40 TDP1 no CPT -8% and RORg inh 0%.
`Cc1nnc(SCc2cnc(-c3ccc(C(C)C)cc3)s2)n1C` gave TDP1 cell CPT 7%, Gal4-VP16 FLuc 11µM*, DT40 TDP1 no CPT 7%, RORg inh 10µM* and TDP1 block 4%.
For CN(C)CCNc1cc(N2CCN(C)CC2)ncn1 the results were TDP1 cell CPT 11% and DT40 TDP1 no CPT 4%.
Cc1cc(C)c2c(=O)n(CC(=O)NCCCN3CCOCC3)sc2n1 was read as TDP1 cell CPT 4.1µM*, Gal4-VP16 FLuc 5µM*, DT40 TDP1 no CPT 6.5µM*, RORg inh 4µM* and TDP1 block 8%.
Oc1ccc(N=Nc2ccccc2)o1 was read as TDP1 cell CPT 5.8µM*, Gal4-VP16 FLuc 16µM*, DT40 TDP1 no CPT 13µM* and RORg inh inconclusive.
CN(C)c1ccc(/C=C2\SC(=O)N(CCc3nnc(N)s3)C2=O)cc1 was read as TDP1 cell CPT -8%, Gal4-VP16 FLuc 4.5µM*, DT40 TDP1 no CPT inconclusive and RORg inh 2.5µM*.
`Cc1cc(-c2nnc(SCCC(=O)Nc3ccccc3)o2)no1` gave TDP1 cell CPT 8%, Gal4-VP16 FLuc inconclusive, DT40 TDP1 no CPT inconclusive, RORg inh 14µM* and TDP1 block 3%.
For CC(C)NC(=O)C1CCCN(c2ncnc3c2nc2n3CCCCC2)C1 (stereo not given) the results were TDP1 cell CPT inconclusive, DT40 TDP1 no CPT inconclusive and TDP1 block -1%.
CSc1nc2c(c(=O)n1-c1ccc(F)cc1)SCC2 was read as TDP1 cell CPT 1%, Gal4-VP16 FLuc -8%, DT40 TDP1 no CPT -13%, RORg inh -29% and TDP1 block 2%.
CCOC(=O)Cc1csc(NC(=O)c2ccc(N3CCOCC3)cc2[N+](=O)[O-])n1 was read as TDP1 cell CPT 23µM*, DT40 TDP1 no CPT inconclusive and TDP1 block 6%.
Cc1cccc(C)c1NC(=S)NN(Cc1ccccc1)c1ccccc1 was read as TDP1 cell CPT inconclusive, Gal4-VP16 FLuc inconclusive, DT40 TDP1 no CPT inconclusive, RORg inh 5µM* and TDP1 block 3%.
O=C(O)c1cccc(N/N=C/c2cccnc2)c1 was read as TDP1 cell CPT 5%, Gal4-VP16 FLuc -25%, DT40 TDP1 no CPT inconclusive, RORg inh -21% and TDP1 block -8%.
CC(C)(CN1CCN(C(c2ccccc2)c2ccccc2)CC1)NS(=O)(=O)c1ccccc1 was read as TDP1 cell CPT 23µM*, Gal4-VP16 FLuc 8%, DT40 TDP1 no CPT 16µM*, RORg inh -7% and TDP1 block 2%.
Cc1oc2ccc(O)c(CN3CCN(C)CC3)c2c1C(=O)Nc1cccc(C(F)(F)F)c1 was read as TDP1 cell CPT 15µM*, DT40 TDP1 no CPT inconclusive and TDP1 block 0%.
For N#CCCN(C(=O)Nc1ccccc1)C1CCCCC1 the results were TDP1 cell CPT 2% and DT40 TDP1 no CPT 3%.
For O=[N+]([O-])c1cccc(C2=NC(c3ccccc3)CO2)c1 (stereo not given) the results were TDP1 cell CPT -23%, Gal4-VP16 FLuc -12%, DT40 TDP1 no CPT -20%, RORg inh -1% and TDP1 block 0%.
CC1C(=O)N(Cc2cn(CC3CCCCC3)nn2)CCS(=O)(=O)N1Cc1ccc(-c2cccc(CO)c2)cc1 (stereo not given) was read as TDP1 cell CPT 15µM* and DT40 TDP1 no CPT 23µM*.
`COc1ccc(OCCn2c(N)nc3ccccc32)cc1` gave TDP1 cell CPT inconclusive, Gal4-VP16 FLuc -6%, DT40 TDP1 no CPT 23µM* and RORg inh -29%.
`Cc1ccc(S(=O)(=O)NCC(=O)OCc2csc(-c3ccccc3)n2)cc1` gave TDP1 cell CPT inconclusive, Gal4-VP16 FLuc 16%, DT40 TDP1 no CPT inconclusive, RORg inh 11%[10 µM] and TDP1 block 2%.
